Screen size: about 310,000 compounds; about 14,000 (4.5%) showed an effect of 50% or more. Effects have a minus sign here. Only a selection was taken, and strong results are over-represented in it overall.
Target: human ether-à-go-go-related gene (hERG) potassium channel (human, UniProt Q12809)
Assay: primary screen, population patch clamp on CHO cells stably expressing hERG; higher = less effect of the substance
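Further: peak tail current of the secondary pulse compared with the same well before compound.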

Sequence of human ether-à-go-go-related gene (hERG) potassium channel (Q12809 whole entry, looked up): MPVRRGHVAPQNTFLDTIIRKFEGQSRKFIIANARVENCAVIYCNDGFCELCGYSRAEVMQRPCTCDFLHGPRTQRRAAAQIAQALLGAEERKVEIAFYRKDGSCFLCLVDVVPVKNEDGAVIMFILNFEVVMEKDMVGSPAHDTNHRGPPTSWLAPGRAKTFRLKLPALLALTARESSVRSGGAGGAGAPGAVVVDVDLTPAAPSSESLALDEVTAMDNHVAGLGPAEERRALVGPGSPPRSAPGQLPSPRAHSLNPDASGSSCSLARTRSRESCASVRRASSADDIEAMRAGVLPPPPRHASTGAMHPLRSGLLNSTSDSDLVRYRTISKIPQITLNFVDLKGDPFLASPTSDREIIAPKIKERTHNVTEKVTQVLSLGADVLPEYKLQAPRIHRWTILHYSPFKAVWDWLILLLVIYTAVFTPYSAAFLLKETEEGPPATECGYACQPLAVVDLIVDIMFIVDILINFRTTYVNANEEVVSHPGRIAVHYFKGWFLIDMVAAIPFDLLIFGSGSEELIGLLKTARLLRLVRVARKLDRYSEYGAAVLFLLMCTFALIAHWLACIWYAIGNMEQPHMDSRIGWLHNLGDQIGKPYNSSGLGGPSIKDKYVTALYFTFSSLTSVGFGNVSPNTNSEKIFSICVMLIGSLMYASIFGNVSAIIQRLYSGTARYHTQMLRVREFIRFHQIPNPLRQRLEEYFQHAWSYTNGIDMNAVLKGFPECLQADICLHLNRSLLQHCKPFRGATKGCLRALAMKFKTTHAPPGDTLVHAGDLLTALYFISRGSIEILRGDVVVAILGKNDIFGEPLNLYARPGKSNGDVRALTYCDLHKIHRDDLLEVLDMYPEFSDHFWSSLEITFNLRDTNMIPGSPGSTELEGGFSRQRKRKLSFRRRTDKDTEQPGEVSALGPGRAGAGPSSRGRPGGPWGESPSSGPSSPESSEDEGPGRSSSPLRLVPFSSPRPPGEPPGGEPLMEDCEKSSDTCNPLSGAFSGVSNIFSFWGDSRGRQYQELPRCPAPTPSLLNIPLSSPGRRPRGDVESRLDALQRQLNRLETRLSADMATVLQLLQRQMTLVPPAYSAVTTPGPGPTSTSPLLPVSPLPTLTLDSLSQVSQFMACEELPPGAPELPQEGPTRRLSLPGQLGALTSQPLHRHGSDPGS

SMILES | hERG current change (%, negative = inhibition) at 10uM
Clc1ccc2c(c1)c1cc(Cl)ccc1n2CN1CCOCC1 | -1.99%
COc1ccc(Nc2nc(N)c(C(=O)c3ccc(F)cc3)s2)cc1 | 25.9%
COc1ccccc1-c1cc(C(=O)NCc2ccc(Cl)cc2)no1 | 3.64%
O=C(CCN1C(=O)c2ccccc2C1=O)NCc1ccc(Cl)cc1 | -16.9%
Cc1ccc(S(=O)(=O)N2CCN(C(=O)C3CCN(C(=O)c4ccc(F)cc4)CC3)CC2)c(C)c1 | -55.7%
COc1ccc(CCC(=O)NCCS(=O)(=O)N2CCN(c3ccc(OC)cc3)CC2)cc1 | 7.57%
COc1ccc(C(=O)Nn2cnnc2)cc1OC | 14.6%
C/C(=N\OCC(=O)Nn1c(C)nc2ccccc2c1=O)c1ccccc1 | -13.8%
Cl.NC(CO)C12CC3CC(CC(C3)C1)C2 (stereo not shown) | 9.97%
O=C1COc2ccc(S(=O)(=O)NCCc3ccccc3)cc2N1 | 10.7%
CCOC(=O)c1ccc(NC2c3ccccc3C(=O)N2c2ccccn2)cc1 (stereo not shown) | 9.93%
Cc1nn(C)c(N)c1-c1ccccc1 | 25.4%
O=C(NCCN1CCOCC1)/C(=C\c1ccccc1Cl)NC(=O)c1ccccc1 | -16.2%
CCOc1ccc(-n2c(=O)cc(N3CCN(c4ccc(F)cc4)CC3)[nH]c2=O)cc1 | 9.15%
Cc1ccc(C)n1NC(=O)c1cccs1 | 9.98%
COc1cccc(-n2c(CNc3ccc(F)cc3)nnc2SCC(N)=O)c1 | -11.8%
O=C(NCc1ccc(F)cc1)C1CCCN(C(=O)Nc2ccccc2)C1 (stereo not shown) | -38.5%
COc1cccc(-n2c(SCC(=O)Nc3nccs3)nnc2-c2ccoc2C)c1 | -76.8%
CC12CN3CN(C1)CC(c1ccccc1)(C3)C2=O | 12.7%
CC(=O)Nc1ccc(NC(=O)C(C)Sc2n[nH]c(=O)n2Cc2ccccc2)cc1 (stereo not shown) | 16%
O=C(NCc1ccccc1)C1=C[C@H](c2coc3ccccc3c2=O)C[C@H](OCc2ccc(CO)cc2)O1 | -38.1%
Cc1cc(NC(=O)CN2CCC(n3nnc4cc(C(F)(F)F)ccc43)CC2)no1 | -50%

SMILES | hERG current change (%, negative = inhibition) at 10uM
CC(=O)c1ccc(N2CCN(C(=O)c3ccco3)CC2)c(F)c1 | -25.2%
COc1ccc(C2C(C(=O)N3CCN(c4ccccn4)CC3)CCC(=O)N2c2cc(OC)c(OC)c(OC)c2)cc1 (stereo not shown) | 9.77%
Cc1nonc1OCCN1CCN(c2ccccc2[N+](=O)[O-])CC1.Cl | -37.2%
CCCCN(C)Cc1c(C)[nH]c2c(ccc3ccccc32)c1=O | -73.6%
O=C(/N=C1\NC(=O)C(F)(C(F)(F)F)S1)NC1CCCCC1 (stereo not shown) | 13%
Cc1ccc(NCC(=O)Nc2cccc(F)c2)cc1S(=O)(=O)N1CCCCCC1 | -22.6%
Cc1nc(NNC(=O)c2ccccc2)cc(-c2ccccc2)n1 | 3.7%
CCc1cc(=O)oc2cc(C)cc(OC(C)C(=O)NC3CCN(Cc4ccccc4)CC3)c12 (stereo not shown) | -32.8%
CCn1c(C(=O)N2CCC(C(=O)NCc3cccs3)CC2)cc2sccc21 | -63%
CCOc1ccc(CN2CCC(n3nccc3NC(=O)C3CC3)CC2)cc1CO | -57.1%
Cc1cccn2c(=O)c3cc(C(=O)NCc4ccco4)c(=N)n(C(C)C)c3nc12 | -77.6%
CCn1ncc(CN2CCN(Cc3ccc(OC)c(C)c3C)C(CCO)C2)c1C (stereo not shown) | -19.9%
O=C(O)c1ccc(/C=N/N2CCN(C3c4ccccc4-c4ccccc43)CC2)cc1 | 12.1%
Cn1cc(C(=O)N2CCCCC2)c2ccccc21 | 4.66%
N#Cc1ccc(COC(=O)c2ccc3c(c2)OCO3)cc1 | -27.4%
CN(C(=O)c1nn(C)c2c1CSc1ccccc1-2)c1ccccc1Cl | 3.14%
Cc1cc(C)cc(-n2ncc3c2CCCC3NC(=O)C2CCC2)c1 (stereo not shown) | -76%
COc1ccc(C(=O)NC2CCCCC2)cc1OC1CCN(C(C)C)CC1 | -69.7%
Cc1cc(O)c(NC(=O)c2ccc(Br)o2)cc1C | -7.04%
O=C1/C(=C/c2ccccc2Cl)N2CCC1CC2 | -14.1%
Cc1cccc(N2CCN(C(=O)c3nn(C)c4c3CS(=O)(=O)c3ccccc3-4)CC2)c1C | -33.4%
O=C(CNC(=O)c1ccco1)OCC(=O)c1ccc([N+](=O)[O-])cc1 | 11.9%

SMILES | hERG current change (%, negative = inhibition) at 10uM
O=C(O)c1ccccc1C(=O)c1ccc(Oc2ccccc2)cc1 | 8.12%
COc1ccc(/C=N/NC(=O)c2ccc(NC(=O)C3CCCCC3)cc2)cc1O | 24.3%
CCn1c(=N)c(C(=O)NCCCOC)cc2c(=O)n3cccc(C)c3nc21 | -61.4%
COCCn1c(C)cc(C(=O)COC(=O)c2ccc(-n3nc(C)cc3C)cc2)c1C | 2.16%
Cc1ccc(S(=O)(=O)c2nc(C)c3c(n2)CCC3)cc1 | 3.61%
O=C(Cc1cccs1)NNC(=O)c1ccc(F)cc1 | 3.91%
Cc1ccccc1NS(=O)(=O)c1ccc(OCC(=O)NCc2cccnc2)cc1 | -32.8%
O=C(Nc1ccc(N2CCCC2)c(Cl)c1)c1ccc2c(c1)OCCO2 | 11.8%
Cc1cc(C)cc(NC(=S)N2CCC(N(C)CC3CCCO3)CC2)c1 (stereo not shown) | -52%
C=CCSC1=C(C#N)C2(CCCCC2)C(C#N)C(=O)N1 (stereo not shown) | -3.87%
Cl.O=S(=O)(c1ccccc1)N(CC(O)CN1CCCCC1)c1ccccc1 (stereo not shown) | -53.2%
CN(CC(=O)Nc1ccccc1Cl)C(=O)COC(=O)c1ccc(Cl)nc1 | 4.99%
Cc1nn(C(C)C(=O)NC2CCC(C)CC2)c(=O)c2nn(-c3ccccc3)c(C)c12 (stereo not shown) | -28.3%
NC(=O)CSc1nc2c(sc3ccccc32)c(=O)n1CCCN1CCOCC1 | -52.8%
O=C(NCc1ccco1)C1CCN(c2ccc(S(=O)(=O)N3CCOCC3)cc2[N+](=O)[O-])CC1 | -70%
CCCNC(=O)CS(=O)Cc1nc(-c2ccccc2C)oc1C (stereo not shown) | 6.71%
COC(=O)[C@@H]1C[C@@H]2CC[C@@H](O)C[C@@H]2N1Cc1ccc(N2CCN(C)CC2)cc1 | 9.87%
CN1CCN(C(=O)C2=C[C@@H](c3ccccc3)C[C@@H](OCCCCO)O2)CC1 | -6.11%
Cn1c(=O)c2c(SCC(=O)NCc3ccco3)nc(-c3ccccc3Cl)nc2n(C)c1=O | -1.4%
CC1CCN(S(=O)(=O)c2ccc3c(c2)N(CC(=O)NCCCN2CCCC(C)C2)C(=O)CS3)CC1 (stereo not shown) | -20.6%
CCN(CC)C(=O)CN1CCC(c2nc3cc(C)c(C)cc3[nH]2)CC1 | -15.7%
O=C(c1ccc(F)cc1)N1CCC(C(=O)N2CCN(S(=O)(=O)c3cccc([N+](=O)[O-])c3)CC2)CC1 | -34.5%

SMILES | hERG current change (%, negative = inhibition) at 10uM
CCOc1cc(NC2CS(=O)(=O)CC2O)c(OCC)cc1NC(=O)c1ccccc1 (stereo not shown) | 5.95%
CC(=O)[C@@]1(O)CC[C@H]2[C@@H]3CCC4=CC(=O)CC[C@]4(C)[C@H]3CC[C@@]21C | 1.7%
Cc1cccc(NC(=O)C2CCN(C(=O)[C@@H]3Cc4ccccc4CN3)CC2)c1 | -67.2%
Cc1cc(NC(=O)c2ccc(F)cc2)ccc1NC(=O)c1ccco1 | 2.98%
CCCCN(CCCC)C(=O)CSc1nnc(-c2cc(OC)c(OC)c(OC)c2)o1 | -58.5%
O=C(c1ccccc1)c1ccc(OCC(O)CN2CCOCC2)cc1 (stereo not shown) | -10.8%
COc1cc(OC)cc(C(=O)Oc2c(CN3CCOCC3)cc(Cl)c3cccnc23)c1 | -15.5%
CC1(C)CC(=O)c2cn3nc(C(F)(F)F)nc3nc2C1 | 4.21%
C/C=C/c1cc(OC)c2c(c1)[C@H](C)[C@@H](c1ccc(O)c(OC)c1)O2 | 15.9%
CCN(CC(=O)NCc1ccc(F)cc1)S(=O)(=O)c1ccc(C)cc1 | -43.6%
Cc1ccc(/C=N/NC(=O)NN(C)c2ncc(C(F)(F)F)cc2Cl)cc1 | -3.09%
CC(=O)OC[C@H]1O[C@@H](n2ccc(=O)[nH]c2=S)C(OC(C)=O)C1OC(C)=O (stereo partly shown) | -4.01%
Cc1c(S(=O)(=O)N2CCCC(C)C2)c(=O)n(C)c(=O)n1C (stereo not shown) | -2.74%
CCOC(=O)N1CCN(C(=O)c2ccc(NC(=O)c3ccc(C)cc3)cc2)CC1 | -13.3%
COc1ccc(OCc2cccc(C(=O)Nc3ccc(CN4CCCCC4)cc3)c2)cc1 | -72.8%
Cc1cccc(NC(=O)c2cc(-c3cc(Cl)ccc3O)n[nH]2)c1 | 18.2%
CC(=O)N(C)c1ccc(NC(=O)N2CCOCC2)cc1 | 4.94%
CCO[C@H]1OC(C(=O)N2CCCCCCC2)=C[C@@H](c2ccc(C(F)(F)F)cc2)[C@@H]1CCCO | -50.5%
COc1ccc(C(=O)N/N=C/c2ccc(OC)c(COc3ccccc3)c2)cc1 | -26.1%

From publication PMC4336329 (PLoS ONE, 2015)
